# Screens from PubChem.
# Not all results are given here.
# aSyn 5UTR act = Activators working through SNCA 5'UTR binding (MLPCN); 300,000 compounds, 7.1% hits; AID 1814; activity score, % (tested at 7.5 µM), hits read low; alpha-synuclein 5'UTR reporter, activators screen; in the data active = activity score below about -60%
# An asterisk follows results filed as active.
SMILES,aSyn 5UTR act
Cc1cnc(NC(=O)c2ccc(OCC3CCCO3)cc2)s1 (stereo not given),79.1
O=C(Nc1ccc(Cl)cc1)Nc1cccc2nsnc12,-125.8*
COc1ccc(NC(=S)NC(=O)C2CCCCC2)cc1,-86.4*
COc1ccc(NC(=O)/C(C#N)=C/c2ccc(Br)o2)cc1,-66.1*
Cc1cc(Br)ccc1-n1[nH]c(C)c(C=Nc2cccc3nsnc23)c1=O,-69.9*
CC(=O)Cc1nsc(NC(=O)c2cccs2)n1,-66.8*
O=C(Nc1ccc(NC(=O)c2cccs2)cc1)c1ccccc1,-140.4*
CCC(=O)c1ccc(N2CCCCC2)c(F)c1,-68.0*
O=C(CCSc1ccccc1)Nc1ccccc1Br,-91.5*
COc1ccc(C(=O)/C=C/c2ccc(F)cc2)c(OC(=O)c2ccc([N+](=O)[O-])cc2)c1,-122.1*
O=C(Nc1ccc2c(c1)OCCO2)c1ccc(Br)cc1,-78.1*
C=CCn1c(O)c(N=NC(=S)Nc2ccccc2C)c2cc(S(=O)(=O)N3CCOCC3)ccc21,79.5
Cc1occc1C(=O)Nc1cccc(C(=O)O)c1,-84.5*
O=C(CCl)Nc1cccc(S(=O)(=O)NC2=NCCC2)c1,-180.0*
O=C(Nc1ccc(-n2cnnn2)cc1)c1cn2ccccc2n1,-88.5*
CCCc1c(C)c2ccc(OCC(C)=O)cc2oc1=O,-143.2*
COc1cccc(NC(=O)Nc2ccc3c(c2)CCC3)c1,-130.3*
Cn1ccsc1=NC(=O)c1ccc(S(=O)(=O)C(F)F)cc1,-96.4*
COc1ccc(N=Cc2c(O)[nH]c3ccccc23)cc1,-144.1*
Cc1ccc(Nc2nc(Cl)nc(NC(C)(C)C)n2)cc1,-153.8*
O=C(Nc1ccc2nsnc2c1)N1CCCCCC1,-98.0*
O=C(N/N=C/c1ccccc1[N+](=O)[O-])c1ccc(CN2CCOCC2)cc1,-82.6*
COc1cccc(-c2nnc(SCC(=O)Nc3cc(C)on3)o2)c1,-66.2*
Clc1ccccc1CSc1nc2ccncc2[nH]1,-78.9*
CCCc1cc2c(=O)c(-c3ccc4c(c3)OCCO4)coc2cc1OC(=O)c1ccco1,-286.8*
SMILES,aSyn 5UTR act
O=C(Nc1ccccc1)Nc1ccc(Nc2ccccc2)cc1,-111.1*
CCCN(C(=O)c1ccco1)c1nnc(-c2ccccc2C)s1,-89.2*
CS(=O)(=O)Nc1ccc(C(=O)Nc2ccc3ccccc3c2)cc1,-213.6*
O=C(NCc1cccnc1)c1ccc([N+](=O)[O-])o1,-117.4*
O=C(NC(=S)Nc1ccc(CN2CCOCC2)cc1)c1ccc2c(c1)OCCO2,-116.2*
O=c1cc(-c2ccccc2)oc2ccc(O)cc12,-90.0*
Cc1ccc2nc(-c3ccc(NS(=O)(=O)c4ccc(F)cc4)cc3)sc2c1,-133.5*
COc1ccc(C(=O)Nc2ccc3c(c2)nc2n3CCSC2)cc1,-67.2*
C/C(=N\Nc1ccc(C(=O)O)cc1)c1nc2ccccc2n1C,-148.1*
CC(C)(C)C(=O)Nc1ccc(NC(=O)c2ccco2)nc1,101.6
N=c1scc(-c2ccccc2)n1/N=C/c1ccco1,-220.3*
CCS(=O)(=O)n1nc(-c2ccccc2)nc1NCc1ccco1,-70.7*
COc1ccc(-c2cc(C(=O)N3CCCC3)no2)cc1OC,-122.9*
Cn1c(=S)[nH]c2sc3c(c2c1=O)CCC(C(C)(C)C)C3 (stereo not given),-87.3*
CCc1ccc(-c2cc(N)n(-c3ccccc3)n2)cc1,-121.0*
O=C(Nc1cccc(Cl)c1)Nc1ccccc1C(=O)O,-119.7*
O=C(Nc1ccc(NC(=O)c2ccco2)nc1)c1cccc(F)c1,-134.2*
CC(=O)/C=C/c1ccccc1Oc1c(F)c(F)nc(F)c1F,-93.7*
Oc1ccc(N=Nc2n[nH]c(-c3ccc(Cl)cc3)n2)cc1,-109.3*
CC(=O)c1c(C)[nH]c(C(=O)Nc2nc(-c3ccccc3)c(C)s2)c1C,-76.4*
O=C(Nc1ccc(Br)cc1)N1CCCCC1,-62.7*
CSc1nc(Oc2ccc3ccccc3c2)c2sccc2n1,82.3
O=C(N/N=C/c1cccc(F)c1)c1cc(-c2ccco2)nc2ccccc12,-120.2*
Cc1nc(NC(=O)c2ccccc2)sc1-c1csc(Nc2cccc(F)c2)n1,-81.1*
CCCC(C)NC(=O)c1ccc(-c2ccccc2)cc1 (stereo not given),-108.6*
SMILES,aSyn 5UTR act
COc1ccc(/C=N/NC(=O)c2ccoc2C)cc1CN1CCN(c2ccc(F)cc2)CC1,-79.5*
COC(=O)c1ccccc1NC(=O)CSc1nnc(-c2ccc(C)cc2)o1,-129.8*
CN(C)/C=N/c1nc(-c2ccc3ccccc3c2)cs1,-145.1*
Cc1ccc(-n2cnc3sc(C)c(C)c3c2=O)cc1,-97.9*
O=C(Nc1nnc(-c2ccc(F)cc2)s1)c1ccco1,-120.7*
COCc1cc(C)nc(Nc2ccc(C)c(C)c2)c1C#N,-70.6*
Cc1nn(-c2ccccc2)c(/N=C/c2ccc(O)cc2)c1-c1ccccc1,-133.6*
O=C(CCl)Nc1cccc(-c2cnc3ccccc3n2)c1,-622.3*
CC(C)C(NC(=O)C1CCCCC1)C(=O)Nc1ccc2c(c1)OCCO2 (stereo not given),-65.7*
CCNc1ccccc(-c2ccc3ccccc3n2)c1=O,-186.4*
Cc1ccccc1-c1nnc(SCc2ccccc2F)o1,-148.7*
CC(C)c1ccc(/C=N/N2CCN(c3ccccn3)CC2)cc1,-121.9*
O=C(CC1Sc2ccccc2NC1=O)c1ccc(Br)cc1 (stereo not given),-218.0*
CCOc1cccc(/C=C2\NC(=S)N(c3ccccc3)C2=O)c1O,-147.8*
COC(=O)c1ccc(C)c(NS(=O)(=O)c2ccc(OC)cc2)c1,81.9
COc1ccc(/C=C/c2nnc(NC(C)=O)s2)cc1,-116.5*
O=C(c1ccc(Cl)cc1)c1cc([N+](=O)[O-])ccc1N1CCOCC1,117.6
Cc1ccccc1-c1nc2cc(Cl)ccc2o1,-182.6*
O=C(/C=C/c1cccs1)Nc1ccncc1,-126.1*
O=c1[nH]c(/C=C/c2ccccc2Cl)nc2ccccc12,-264.5*
CC(C)CC(/C(O)=C(\C#N)c1nc2ccccc2[nH]1)N1C(=O)c2ccccc2C1=O (stereo not given),64.9
Cc1ccc(-c2noc(/C=C/c3ccccc3)n2)cc1,-201.9*
CCC(C)c1ccc(NC(=O)Nc2cccnc2)cc1 (stereo not given),-155.3*
CN1C(=O)C2(Oc3ccccc3C3CC(c4ccccc4)=NN32)c2ccccc21 (stereo not given),-163.7*
O=Cc1ccccc1OCc1ccc2c(c1)OCO2,-257.7*
SMILES,aSyn 5UTR act
COc1ccc(NC(=O)/C(C#N)=C\c2ccc(N3CCOCC3)o2)cc1,-95.4*
COc1ccc(C2=NN(C(C#N)c3ccc(OC)c(OC)c3)C(c3ccccc3)C2)cc1 (stereo not given),-172.2*
Cc1ccc(/C=C/C(=O)c2ccc(O)cc2)cc1,-309.3*
O=C(Nc1ccc2c(c1)CCC2)c1ccc(F)c(S(=O)(=O)N2CCOCC2)c1,-74.3*
c1ccc2[nH]c(SCc3ccc(-c4nnco4)cc3)nc2c1,-141.8*
CSc1nc(-c2ccc(Cl)cc2)nn1C(=O)c1ccco1,-107.2*
c1ccc(CN2CCN(c3nc4ccccc4s3)CC2)cc1,-149.9*
CCC(C)n1ncn(-c2ccc(N3CCN(c4ccc(OCC5COC(Cn6cncn6)(c6ccc(Cl)cc6Cl)O5)cc4)CC3)cc2)c1=O (stereo not given),100.0
O=C(NCCSc1ccccc1)c1ccc(Br)cc1,-66.7*
COc1ccc(N=C2O/C(=C/c3sc(=S)n(CC4CCCO4)c3O)N=C2C#N)cc1 (stereo not given),-101.4*
Cc1ccc(/C(N)=N/OC(=O)Cc2cccs2)cc1,-168.5*
O=C(Cc1cccs1)N/N=C/C=C/c1ccccc1,-70.1*
CC1(C)Cc2nc3nc(SCC(=O)Nc4ccccc4)nc(N)c3cc2CO1,-67.5*
CCC(C)(C)C(=O)Nc1nnc(CCc2ccccc2)s1,-141.1*
